From PubChem BioAssay
tim10-1 inh: tim10-1 yeast growth inhibition. S. cerevisiae tim10-1 ts strain growth, BacTiter-Glo, 24 h. inhibition, % at 20 µM. 330,000 compounds, 2.2% hits. AID 463190;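 active = inhibition of at least 40%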;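 note: mutant grown at 25 °C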
TIM10 inh: TIM10 yeast growth inhibition; S. cerevisiae TIM10 strain growth, BacTiter-Glo luminescence, 24 h; inhibition, % at 10 µM; 330,000 compounds, 1.4% hits;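 active = inhibition of 40% or more at the single tested concentration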;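 note: wild-type TIM10 isogenic control strain grown at permissive 25 °C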
PfHsp90 set2: growth inhibition of yeast expressing Plasmodium Hsp90; S. cerevisiae expressing PfHsp90, BacTiter-Glo ATP, 48 h; yeast lacking PDR1 and PDR3 efflux regulators; 310,000 compounds, 0.32% hits; AID 504621; inhibition, % at 9.4 µM;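 active = every replicate shows inhibition above about 80%, whatever the replicate mean, limit read from the data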
SKKanGAS inh: inhibitors of SKKanGAS S. pyogenes growth in kanamycin (SK-promoter or general growth effect); BacTiter-Glo, 6 h; AID 1662; 300,000 compounds, 1.3% hits; inhibition, % at 7.5 µM;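 active = mean replicate score, as percent of positive control median, at least 50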;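 note: strain carries kanamycin resistance gene driven by streptokinase promoter and grows in 40 µg/ml kanamycin; loss of luminescence reflects streptokinase promoter inhibition or plain growth inhibition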
tim23-1 inh: growth inhibitors of tim23-1 mutant yeast; 330,000 compounds, 1.3% hits; S. cerevisiae tim23-1 growth, BacTiter-Glo luminescence, 24 h; inhibition, % at 20 µM; AID 463212;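 active = growth inhibition of the mutant yeast at or above 50%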;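 note: temperature-sensitive mutant grown at 25 °C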
tim10-1 confirm: confirmation of tim10-1 mutant yeast growth inhibitors | shares compounds with tim10-1 inh | S. cerevisiae tim10-1 ts strain growth, BacTiter-Glo, 24 h | inhibition, % at 20 µM | 7,400 compounds, 56% hits;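 active = inhibition of yeast growth at or above a set limit in either of two repeat tests at 20 µM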;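 note: tim10-1 mutant grown at permissive 25 °C to find synthetic lethal compounds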
tim10 confirm: confirmation of TIM10 yeast growth inhibitors. shares compounds with TIM10 inh. S. cerevisiae tim10 strain growth, BacTiter-Glo luminescence, 24 h. inhibition, % at 10 µM. 4,600 compounds, 63% hits;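 active = inhibition of yeast growth at or above a set limit in either of two replicates at 10 µM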; note: this counterscreen used the strain with wild-type TIM10
tim23-1 confirm: tim23-1 yeast growth inhibition, confirmed; shares compounds with tim23-1 inh; AID 463218; 4,400 compounds, 83% hits; inhibition, % at 20 µM; S. cerevisiae tim23-1 growth, BacTiter-Glo luminescence, 24 h;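 active = inhibition above about 39% in either of two replicate wells at 20 µM, limit read from the data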;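 note: temperature-sensitive tim23-1 mutant grown at 25 °C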
Numbers stand for hits. This is a sample that favours compounds with a hit; in the whole collection about 4.4% have one here.

For S=C(NCc1ccc2[nH]c3c(c2c1)CCCC3)Nc1ccccc1 the results were tim10-1 inh 46, TIM10 inh 48, PfHsp90 set2 inactive, SKKanGAS inh inactive, tim23-1 inh 53, tim10-1 confirm 43, tim10 confirm 51 and tim23-1 confirm 59.
For CC1=CC(C)(C)N(C(=O)CN2C(=O)c3ccccc3C2=O)c2ccccc21 the results were tim10-1 inh 43, TIM10 inh 40, PfHsp90 set2 inactive, SKKanGAS inh inactive, tim23-1 inh 60, tim10-1 confirm inactive, tim10 confirm inactive and tim23-1 confirm 51.
CCN(CC)C(CNC(=O)CSc1nnnn1-c1c(C)cccc1C)c1ccco1 (stereo not drawn) was read as tim10-1 inh inactive, TIM10 inh inactive and tim23-1 inh inactive.
For CSC1=NC(C(Cl)(Cl)Cl)N=C(c2ccc(C)cc2)N1 (stereo not drawn) the results were tim10-1 inh inactive, TIM10 inh inactive, SKKanGAS inh inactive and tim23-1 inh inactive.
COc1ccc2c(c1)CC/C2=N\OC(=O)c1ccccc1OC was read as tim10-1 inh 53, TIM10 inh 71, PfHsp90 set2 inactive, SKKanGAS inh inactive, tim23-1 inh 81, tim10-1 confirm 38, tim10 confirm 80 and tim23-1 confirm 79.
O=C(NNC(=O)c1ccccc1OCc1ccccc1)c1ccccc1O was read as tim10-1 inh inactive, TIM10 inh inactive, PfHsp90 set2 inactive, SKKanGAS inh inactive and tim23-1 inh inactive.
`O=c1c2c(-c3cccs3)csc2ncn1-c1ccc(Br)cc1` gave tim10-1 inh 42, TIM10 inh inactive, SKKanGAS inh inactive, tim23-1 inh 59, tim10-1 confirm 35 and tim23-1 confirm 48.
Screening Oc1c(C2=NCCNC(C(F)(F)F)=C2)ccc2ccccc12 returned tim10-1 inh 48.4, TIM10 inh 43.6, PfHsp90 set2 inactive, SKKanGAS inh inactive, tim23-1 inh 58.6, tim10-1 confirm inactive, tim10 confirm 42.8 and tim23-1 confirm 70.9.
NNC(=O)/C(=N/Nc1ccccc1)S(=O)(=O)c1ccc(Cl)cc1 was read as tim10-1 inh 55.9, TIM10 inh inactive, PfHsp90 set2 inactive, SKKanGAS inh 73.6, tim23-1 inh 68.6, tim10-1 confirm 49.0 and tim23-1 confirm 58.8.
`O=C(/C=C/Sc1ccccc1)c1ccc(Cl)cc1` gave tim10-1 inh 51, TIM10 inh inactive, PfHsp90 set2 inactive, SKKanGAS inh inactive, tim23-1 inh 59, tim10-1 confirm 47 and tim23-1 confirm 46.
For COc1ccc(C(=O)CC(=O)c2ccccc2O)cc1OC the results were tim10-1 inh inactive, TIM10 inh inactive, PfHsp90 set2 inactive, SKKanGAS inh inactive and tim23-1 inh inactive.
Cc1occc1C(=O)NNC(=O)CN1C(=O)NC2(CCCCC2)C1=O was read as tim10-1 inh inactive, TIM10 inh inactive, PfHsp90 set2 inactive and tim23-1 inh inactive.
O=C(COC(=O)c1ccccc1O)Nc1ccc(N2CCOCC2)cc1 was read as tim10-1 inh inactive, TIM10 inh inactive, PfHsp90 set2 inactive and tim23-1 inh inactive.
For CCN1/C(=C/C=C/c2sc3ccccc3[n+]2CC)Sc2ccccc21 the results were tim10-1 inh 77, TIM10 inh 83, PfHsp90 set2 inactive, SKKanGAS inh 89, tim23-1 inh 85, tim10-1 confirm 77, tim10 confirm 76 and tim23-1 confirm 85.
Screening CN(Cc1ccccc1)S(=O)(=O)c1csc(C(N)=O)c1 returned tim10-1 inh inactive, TIM10 inh inactive, PfHsp90 set2 inactive, SKKanGAS inh inactive and tim23-1 inh inactive.
Cc1c([C@H]2[C@@H](CC#N)C2(C)C)c2ccccc2n1C was read as tim10-1 inh inactive, TIM10 inh inactive, PfHsp90 set2 inactive, SKKanGAS inh inactive and tim23-1 inh inactive.
Screening CC1(C)C(CSc2nc3ccccc3[nH]2)C1(Cl)Cl (stereo not drawn) returned tim10-1 inh 45, TIM10 inh inactive, PfHsp90 set2 inactive, SKKanGAS inh inactive, tim23-1 inh 57, tim10-1 confirm inactive and tim23-1 confirm 60.
For COc1cccc(Nc2nc(N)nc(-c3oc4ccccc4c3C)n2)c1 the results were tim10-1 inh inactive, TIM10 inh inactive, PfHsp90 set2 inactive, SKKanGAS inh inactive and tim23-1 inh inactive.
For CC(C)(C)C(=O)/C=c1\[nH]c(=O)/c(=C\c2ccccc2F)s1 the results were tim10-1 inh inactive, TIM10 inh inactive, PfHsp90 set2 inactive, SKKanGAS inh inactive and tim23-1 inh inactive.
`Cc1ccc(N2CCN(C(=O)c3cc(-c4ccc(F)cc4)[nH]c3C)CC2C)cc1` (stereo not drawn) gave tim10-1 inh 52, TIM10 inh inactive, PfHsp90 set2 inactive, SKKanGAS inh inactive, tim23-1 inh 74, tim10-1 confirm 51 and tim23-1 confirm 55.
`O=C(Oc1c(Cl)cc(Cl)c2cccnc12)c1cccs1` gave tim10-1 inh 44, TIM10 inh 64, PfHsp90 set2 99, SKKanGAS inh 92, tim23-1 inh 56, tim10-1 confirm 48, tim10 confirm 57 and tim23-1 confirm 62.
O=C1/C(=C/c2cccc([N+](=O)[O-])c2)CCc2ccccc21 was read as tim10-1 inh 41.6, TIM10 inh inactive, PfHsp90 set2 inactive, SKKanGAS inh inactive, tim23-1 inh 53.7, tim10-1 confirm 59.0 and tim23-1 confirm inactive.
`CCn1ncc([N+](=O)[O-])c1C(=O)Nc1nc2cccc(C)c2s1` gave tim10-1 inh 47, TIM10 inh inactive, PfHsp90 set2 inactive, SKKanGAS inh inactive, tim23-1 inh 51, tim10-1 confirm inactive and tim23-1 confirm 50.
`COc1ccc(OC)c(NC(=O)c2ccccc2OC(C)=O)c1` gave tim10-1 inh 62, TIM10 inh inactive, PfHsp90 set2 inactive, SKKanGAS inh inactive, tim23-1 inh 54, tim10-1 confirm 32 and tim23-1 confirm 50.
`COc1nccc(C(F)(F)F)c1C(=O)NC(=O)Nc1ccccc1` gave tim10-1 inh inactive, TIM10 inh inactive, PfHsp90 set2 inactive, SKKanGAS inh inactive and tim23-1 inh inactive.
Screening O=C(C=Cc1ccccc1Cl)c1ccccc1 returned PfHsp90 set2 inactive.
Oc1c(I)cc(I)c2cccnc12 was read as tim10-1 inh 71, TIM10 inh 53, PfHsp90 set2 109, SKKanGAS inh 92, tim23-1 inh 69, tim10-1 confirm 65, tim10 confirm 76 and tim23-1 confirm 56.
